# Results as given in article PMC7862700, “An all-to-all approach to the identification of sequence-specific readers for epigenetic DNA modifications on cytosine”.
# Legend:
# Assay in all cases: DAPPL (digital affinity profiling via proximity ligation, sequencing); 10 mM Tris-HCl pH 7.5, 50 mM NaCl, 1 mM DTT, 4% glycerol, room temperature, 30 min; GST-TFs on glutathione beads, 16-mer random dsDNA library, 0.1% formaldehyde crosslink after washing; high values mean tight binding
# FEV = target: T1, FEV (Homo sapiens, UniProt Q99581 1-238); details: protein: recombinant; tags: N-terminal GST; dsDNA, one strand shown
# T1 sequence: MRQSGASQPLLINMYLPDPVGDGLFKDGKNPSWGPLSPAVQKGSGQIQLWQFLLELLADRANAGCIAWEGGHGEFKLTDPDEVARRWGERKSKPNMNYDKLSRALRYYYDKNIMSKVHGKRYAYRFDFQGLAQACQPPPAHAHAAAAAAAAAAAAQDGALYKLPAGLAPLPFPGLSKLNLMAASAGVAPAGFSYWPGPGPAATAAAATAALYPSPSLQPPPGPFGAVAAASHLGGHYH
# Outline: (§1)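 Binding signal is given per hexamer as its read frequency for a factor divided by its frequency in the tag-only sample. GST-fused human transcription factors were expressed in yeast, captured on glutathione beads, barcoded with DNA and pooled with that sample, then incubated with 200 nmole of a 16-mer random double-stranded DNA library in Tris/NaCl/DTT/glycerol buffer for 30 min at room temperature. The pools were then washed, crosslinked, proximity-ligated, amplified by PCR and sequenced on an Illumina NextSeq500.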
# ETV5 = ETV5 (Homo sapiens, UniProt P41161 1-510); details: protein: recombinant; tags: N-terminal GST; dsDNA, one strand shown
# Outline: as §1
# HSF1 = HSF1 (Homo sapiens, UniProt Q00613 1-529); details: protein: recombinant; tags: N-terminal GST; chain copies: 3; dsDNA, one strand shown
# Outline: as §1
# SPIC = target: T2, SPIC (Homo sapiens, UniProt Q8N5J4 1-248); details: protein: recombinant; tags: N-terminal GST; dsDNA, one strand shown
# T2 sequence: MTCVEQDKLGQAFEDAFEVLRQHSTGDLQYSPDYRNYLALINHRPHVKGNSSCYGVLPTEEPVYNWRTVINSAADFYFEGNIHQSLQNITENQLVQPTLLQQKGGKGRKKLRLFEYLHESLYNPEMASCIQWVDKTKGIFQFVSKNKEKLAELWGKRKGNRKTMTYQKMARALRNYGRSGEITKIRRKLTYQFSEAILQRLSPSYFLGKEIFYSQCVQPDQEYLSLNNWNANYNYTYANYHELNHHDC
# Outline: as §1
# ELF4 = ELF4 (Homo sapiens, UniProt Q99607 1-663); details: protein: recombinant; tags: N-terminal GST; dsDNA, one strand shown
# Outline: as §1
# ELK4 = target: T3, ELK4 (Homo sapiens, UniProt P28324-2 1-405); details: protein: recombinant; tags: N-terminal GST; dsDNA, one strand shown
# T3 sequence: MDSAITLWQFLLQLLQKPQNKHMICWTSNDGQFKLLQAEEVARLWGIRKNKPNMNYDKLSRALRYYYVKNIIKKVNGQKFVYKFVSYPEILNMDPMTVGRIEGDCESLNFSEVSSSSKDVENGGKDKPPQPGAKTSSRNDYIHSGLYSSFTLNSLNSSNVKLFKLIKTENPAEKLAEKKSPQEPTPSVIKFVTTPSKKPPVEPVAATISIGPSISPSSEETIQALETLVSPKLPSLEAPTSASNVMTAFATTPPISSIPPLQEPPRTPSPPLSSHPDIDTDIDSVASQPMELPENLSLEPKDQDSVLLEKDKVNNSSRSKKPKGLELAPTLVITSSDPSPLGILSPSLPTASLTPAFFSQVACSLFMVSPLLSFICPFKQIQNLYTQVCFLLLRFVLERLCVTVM
# Outline: as §1
# ETV2 = target: T4, ETV2 (Homo sapiens, UniProt O00321 1-342); details: protein: recombinant; tags: N-terminal GST; dsDNA, one strand shown
# T4 sequence: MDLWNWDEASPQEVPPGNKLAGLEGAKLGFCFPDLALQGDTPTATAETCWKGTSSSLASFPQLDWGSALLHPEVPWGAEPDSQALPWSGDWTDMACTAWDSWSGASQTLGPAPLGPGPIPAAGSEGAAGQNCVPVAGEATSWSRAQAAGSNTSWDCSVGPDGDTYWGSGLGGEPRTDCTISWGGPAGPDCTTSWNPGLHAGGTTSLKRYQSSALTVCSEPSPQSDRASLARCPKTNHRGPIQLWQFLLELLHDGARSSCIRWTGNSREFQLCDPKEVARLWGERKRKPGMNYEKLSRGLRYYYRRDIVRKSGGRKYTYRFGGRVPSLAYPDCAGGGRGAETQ
# Outline: as §1
# ELF3 = target: T5, ELF3 (Homo sapiens, UniProt P78545 1-371); details: protein: recombinant; tags: N-terminal GST; dsDNA, one strand shown
# T5 sequence: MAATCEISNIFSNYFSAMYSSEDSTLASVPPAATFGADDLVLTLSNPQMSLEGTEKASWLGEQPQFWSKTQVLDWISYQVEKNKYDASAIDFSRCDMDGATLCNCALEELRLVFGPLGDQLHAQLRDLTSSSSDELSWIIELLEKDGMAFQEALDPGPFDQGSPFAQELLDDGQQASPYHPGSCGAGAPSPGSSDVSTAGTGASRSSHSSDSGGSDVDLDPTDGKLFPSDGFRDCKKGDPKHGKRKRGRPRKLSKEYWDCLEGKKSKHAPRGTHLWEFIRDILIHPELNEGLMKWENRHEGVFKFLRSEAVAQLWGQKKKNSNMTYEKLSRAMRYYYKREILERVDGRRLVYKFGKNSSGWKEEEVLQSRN
# Outline: as §1
# CRX = CRX (Homo sapiens, UniProt O43186 1-299); details: protein: recombinant; tags: N-terminal GST; dsDNA, one strand shown
# Outline: as §1
# ETV1 = ETV1 (Homo sapiens, UniProt P50549 1-477); details: protein: recombinant; tags: N-terminal GST; dsDNA, one strand shown
# Outline: as §1
# ERF = target: T6, ERF (Homo sapiens, UniProt P50548 1-548); details: protein: recombinant; tags: N-terminal GST; dsDNA, one strand shown
# T6 sequence: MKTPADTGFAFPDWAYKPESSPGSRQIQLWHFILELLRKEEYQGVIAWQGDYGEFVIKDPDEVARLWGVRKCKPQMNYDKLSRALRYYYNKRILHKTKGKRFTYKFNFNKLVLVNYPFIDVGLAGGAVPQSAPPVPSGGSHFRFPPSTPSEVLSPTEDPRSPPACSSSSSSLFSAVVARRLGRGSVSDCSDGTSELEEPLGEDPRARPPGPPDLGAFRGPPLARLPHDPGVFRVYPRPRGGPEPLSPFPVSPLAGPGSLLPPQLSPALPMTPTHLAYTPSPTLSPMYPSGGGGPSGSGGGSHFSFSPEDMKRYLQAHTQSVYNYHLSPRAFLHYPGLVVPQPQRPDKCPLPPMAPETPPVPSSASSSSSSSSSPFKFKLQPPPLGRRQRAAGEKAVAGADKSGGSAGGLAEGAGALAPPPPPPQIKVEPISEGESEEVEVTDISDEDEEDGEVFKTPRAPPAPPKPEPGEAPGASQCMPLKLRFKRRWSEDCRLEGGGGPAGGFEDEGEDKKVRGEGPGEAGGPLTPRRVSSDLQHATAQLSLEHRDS
# Outline: as §1
# ETV3L = target: T7, ETV3L (Homo sapiens, UniProt Q6ZN32 1-361); details: protein: recombinant; tags: N-terminal GST; dsDNA, one strand shown
# T7 sequence: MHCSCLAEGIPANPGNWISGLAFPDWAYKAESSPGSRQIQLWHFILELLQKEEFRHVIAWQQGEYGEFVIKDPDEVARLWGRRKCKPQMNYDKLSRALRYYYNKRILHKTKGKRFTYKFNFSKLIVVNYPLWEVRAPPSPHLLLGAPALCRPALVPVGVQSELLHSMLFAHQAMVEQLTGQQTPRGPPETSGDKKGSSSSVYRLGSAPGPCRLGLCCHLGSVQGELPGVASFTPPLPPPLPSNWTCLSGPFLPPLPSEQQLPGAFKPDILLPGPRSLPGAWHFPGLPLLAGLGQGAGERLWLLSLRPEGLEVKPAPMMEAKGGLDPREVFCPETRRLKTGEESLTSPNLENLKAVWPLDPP
# Outline: as §1
# ETS2 = target: T8, ETS2 (Homo sapiens, UniProt P15036 1-469); details: protein: recombinant; tags: N-terminal GST; dsDNA, one strand shown
# T8 sequence: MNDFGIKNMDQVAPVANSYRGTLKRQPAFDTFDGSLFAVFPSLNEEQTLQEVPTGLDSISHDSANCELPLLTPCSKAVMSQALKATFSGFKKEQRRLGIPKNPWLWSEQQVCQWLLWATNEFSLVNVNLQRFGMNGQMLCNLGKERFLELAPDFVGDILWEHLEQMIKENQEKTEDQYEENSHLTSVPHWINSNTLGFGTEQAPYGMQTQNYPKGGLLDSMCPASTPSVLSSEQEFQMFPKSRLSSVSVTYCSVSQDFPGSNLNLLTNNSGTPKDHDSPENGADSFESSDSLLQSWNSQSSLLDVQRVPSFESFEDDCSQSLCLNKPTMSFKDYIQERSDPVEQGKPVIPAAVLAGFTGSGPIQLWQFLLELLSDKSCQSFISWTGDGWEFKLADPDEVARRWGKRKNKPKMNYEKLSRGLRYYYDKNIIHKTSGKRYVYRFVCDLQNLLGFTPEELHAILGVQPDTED
# Outline: as §1
# SPDEF = target: T9, SPDEF (Homo sapiens, UniProt O95238 1-335); details: protein: recombinant; tags: N-terminal GST; dsDNA, one strand shown
# T9 sequence: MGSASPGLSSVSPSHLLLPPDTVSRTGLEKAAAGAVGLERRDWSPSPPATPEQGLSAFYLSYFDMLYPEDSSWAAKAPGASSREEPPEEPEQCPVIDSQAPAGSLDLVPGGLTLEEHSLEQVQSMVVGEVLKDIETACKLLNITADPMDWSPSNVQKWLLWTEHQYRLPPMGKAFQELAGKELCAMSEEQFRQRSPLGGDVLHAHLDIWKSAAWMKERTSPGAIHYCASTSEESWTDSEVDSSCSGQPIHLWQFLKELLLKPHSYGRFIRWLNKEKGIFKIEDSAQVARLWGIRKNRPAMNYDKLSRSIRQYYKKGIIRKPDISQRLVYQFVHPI
# Outline: as §1
# ETV7 = target: T10, ETV7 (Homo sapiens, UniProt Q9Y603 1-341); details: protein: recombinant; tags: N-terminal GST; dsDNA, one strand shown
# T10 sequence: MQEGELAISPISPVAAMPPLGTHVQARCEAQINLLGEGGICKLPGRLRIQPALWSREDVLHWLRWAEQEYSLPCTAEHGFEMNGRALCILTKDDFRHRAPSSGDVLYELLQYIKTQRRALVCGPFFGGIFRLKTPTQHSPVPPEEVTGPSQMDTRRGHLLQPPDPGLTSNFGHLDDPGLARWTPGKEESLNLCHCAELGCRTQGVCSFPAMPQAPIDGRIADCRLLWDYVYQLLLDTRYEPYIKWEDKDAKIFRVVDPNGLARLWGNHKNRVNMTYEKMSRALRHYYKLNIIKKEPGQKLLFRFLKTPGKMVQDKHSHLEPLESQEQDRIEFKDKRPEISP
# Outline: as §1
# ELF5 = target: T11, ELF5 (Homo sapiens, UniProt Q9UKW6-2 1-255); details: protein: recombinant; tags: N-terminal GST; dsDNA, one strand shown
# T11 sequence: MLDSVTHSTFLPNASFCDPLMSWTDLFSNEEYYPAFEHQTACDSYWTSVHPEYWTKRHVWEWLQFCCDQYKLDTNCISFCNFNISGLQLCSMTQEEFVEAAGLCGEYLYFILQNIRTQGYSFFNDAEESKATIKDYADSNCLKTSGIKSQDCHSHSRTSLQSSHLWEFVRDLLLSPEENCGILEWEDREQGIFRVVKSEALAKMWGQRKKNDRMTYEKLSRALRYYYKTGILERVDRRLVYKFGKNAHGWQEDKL
# Outline: as §1
# ETV3 = target: T12, ETV3 (Homo sapiens, UniProt P41162-2 1-143); details: protein: recombinant; tags: N-terminal GST; dsDNA, one strand shown
# T12 sequence: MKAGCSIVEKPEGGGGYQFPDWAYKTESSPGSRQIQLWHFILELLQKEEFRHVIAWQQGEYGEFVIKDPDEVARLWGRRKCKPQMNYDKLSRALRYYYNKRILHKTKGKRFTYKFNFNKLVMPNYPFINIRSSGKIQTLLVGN
# Outline: as §1
# ETV6 = ETV6 (Homo sapiens, UniProt P41212 1-452); details: protein: recombinant; tags: N-terminal GST; dsDNA, one strand shown
# Outline: as §1
# Chain of ELF4 (Q99607 whole entry): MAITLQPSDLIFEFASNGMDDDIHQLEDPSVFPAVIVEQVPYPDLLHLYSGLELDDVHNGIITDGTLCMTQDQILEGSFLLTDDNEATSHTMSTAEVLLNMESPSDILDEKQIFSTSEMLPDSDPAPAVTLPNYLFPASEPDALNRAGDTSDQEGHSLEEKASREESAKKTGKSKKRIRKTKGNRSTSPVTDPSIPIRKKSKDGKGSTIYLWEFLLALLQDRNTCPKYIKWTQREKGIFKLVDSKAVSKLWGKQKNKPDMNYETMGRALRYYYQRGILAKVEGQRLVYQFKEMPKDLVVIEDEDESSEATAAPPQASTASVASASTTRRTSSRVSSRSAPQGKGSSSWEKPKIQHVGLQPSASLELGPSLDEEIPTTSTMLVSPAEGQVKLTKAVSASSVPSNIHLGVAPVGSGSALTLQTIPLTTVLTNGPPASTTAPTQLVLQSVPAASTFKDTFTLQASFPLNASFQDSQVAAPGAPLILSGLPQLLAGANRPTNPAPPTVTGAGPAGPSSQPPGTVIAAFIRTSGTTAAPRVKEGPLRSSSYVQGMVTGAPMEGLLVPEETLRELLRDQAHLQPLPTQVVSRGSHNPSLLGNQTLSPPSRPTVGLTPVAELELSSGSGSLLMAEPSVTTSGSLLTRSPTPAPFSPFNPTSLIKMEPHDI
# Chain of ETV5 (P41161 whole entry): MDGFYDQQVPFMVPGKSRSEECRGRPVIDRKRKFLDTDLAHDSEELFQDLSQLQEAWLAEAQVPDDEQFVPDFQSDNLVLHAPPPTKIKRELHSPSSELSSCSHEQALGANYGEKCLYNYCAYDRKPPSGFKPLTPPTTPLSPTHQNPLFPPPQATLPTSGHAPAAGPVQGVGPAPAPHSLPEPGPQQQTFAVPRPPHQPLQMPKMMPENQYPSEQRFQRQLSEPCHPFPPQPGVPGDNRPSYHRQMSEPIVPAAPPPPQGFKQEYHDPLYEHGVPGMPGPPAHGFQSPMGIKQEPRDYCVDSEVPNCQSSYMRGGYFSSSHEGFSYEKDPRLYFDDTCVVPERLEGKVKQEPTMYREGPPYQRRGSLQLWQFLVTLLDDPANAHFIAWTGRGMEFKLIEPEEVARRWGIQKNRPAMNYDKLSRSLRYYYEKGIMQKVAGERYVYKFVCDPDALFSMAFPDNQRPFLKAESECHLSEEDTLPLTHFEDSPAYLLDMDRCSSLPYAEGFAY
# Chain of ETV1 (P50549 whole entry): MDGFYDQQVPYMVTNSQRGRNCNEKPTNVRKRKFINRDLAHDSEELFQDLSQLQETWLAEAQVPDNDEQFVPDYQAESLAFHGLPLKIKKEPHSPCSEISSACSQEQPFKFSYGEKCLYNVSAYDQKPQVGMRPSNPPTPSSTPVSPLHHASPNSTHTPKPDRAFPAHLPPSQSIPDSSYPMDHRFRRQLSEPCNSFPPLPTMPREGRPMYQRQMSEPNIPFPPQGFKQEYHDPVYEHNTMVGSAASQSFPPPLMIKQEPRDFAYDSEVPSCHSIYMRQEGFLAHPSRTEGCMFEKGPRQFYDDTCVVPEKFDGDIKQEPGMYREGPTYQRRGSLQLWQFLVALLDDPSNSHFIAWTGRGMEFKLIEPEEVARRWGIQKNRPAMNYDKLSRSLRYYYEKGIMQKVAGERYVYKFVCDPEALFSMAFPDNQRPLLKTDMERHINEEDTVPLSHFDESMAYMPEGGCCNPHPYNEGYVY
# Chain of HSF1 (Q00613 whole entry): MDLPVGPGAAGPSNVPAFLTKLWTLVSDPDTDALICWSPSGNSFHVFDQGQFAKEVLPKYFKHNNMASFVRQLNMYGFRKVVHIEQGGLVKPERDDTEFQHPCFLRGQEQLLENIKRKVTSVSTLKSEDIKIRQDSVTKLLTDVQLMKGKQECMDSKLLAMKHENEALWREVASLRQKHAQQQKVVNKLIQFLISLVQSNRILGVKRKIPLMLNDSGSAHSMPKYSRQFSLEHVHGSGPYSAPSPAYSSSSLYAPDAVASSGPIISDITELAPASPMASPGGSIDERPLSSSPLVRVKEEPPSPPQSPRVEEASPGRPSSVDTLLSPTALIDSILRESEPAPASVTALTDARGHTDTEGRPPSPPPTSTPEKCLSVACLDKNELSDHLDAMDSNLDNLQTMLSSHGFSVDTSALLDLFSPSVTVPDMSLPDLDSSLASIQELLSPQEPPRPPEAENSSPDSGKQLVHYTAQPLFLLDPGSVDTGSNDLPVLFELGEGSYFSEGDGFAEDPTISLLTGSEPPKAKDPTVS
# Chain of ETV6 (P41212 whole entry): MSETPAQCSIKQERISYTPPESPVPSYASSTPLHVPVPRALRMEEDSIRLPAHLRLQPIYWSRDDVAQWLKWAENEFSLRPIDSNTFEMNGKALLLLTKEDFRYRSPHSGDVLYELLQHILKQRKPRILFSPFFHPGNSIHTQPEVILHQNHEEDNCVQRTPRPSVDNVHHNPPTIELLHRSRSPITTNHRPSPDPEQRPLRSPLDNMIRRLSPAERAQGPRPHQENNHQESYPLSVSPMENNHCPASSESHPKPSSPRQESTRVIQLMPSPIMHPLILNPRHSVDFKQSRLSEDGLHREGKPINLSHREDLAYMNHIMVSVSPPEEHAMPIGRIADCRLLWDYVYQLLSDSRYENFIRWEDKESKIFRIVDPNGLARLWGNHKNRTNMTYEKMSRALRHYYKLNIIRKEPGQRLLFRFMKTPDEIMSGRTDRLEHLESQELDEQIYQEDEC
# Chain of CRX (O43186 whole entry): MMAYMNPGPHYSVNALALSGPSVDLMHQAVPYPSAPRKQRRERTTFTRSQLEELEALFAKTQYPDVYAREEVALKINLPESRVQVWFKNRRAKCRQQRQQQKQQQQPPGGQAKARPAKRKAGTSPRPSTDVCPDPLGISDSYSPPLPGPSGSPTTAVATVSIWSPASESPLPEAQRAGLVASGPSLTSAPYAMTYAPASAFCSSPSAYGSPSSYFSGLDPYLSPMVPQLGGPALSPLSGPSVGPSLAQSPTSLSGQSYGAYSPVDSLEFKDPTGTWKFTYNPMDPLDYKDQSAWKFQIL
sequence,measurement,setting,value
AGTATC,binding signal,FEV,"1.12 fold enrichment (6-mer frequency, TF over GST control)"
same,binding signal,ETV5,"1.18 fold enrichment (6-mer frequency, TF over GST control)"
same,binding signal,HSF1,"1.03 fold enrichment (6-mer frequency, TF over GST control)"
same,binding signal,SPIC,"1.14 fold enrichment (6-mer frequency, TF over GST control)"
same,binding signal,ELF4,"1.12 fold enrichment (6-mer frequency, TF over GST control)"
same,binding signal,ELK4,"1.1 fold enrichment (6-mer frequency, TF over GST control)"
same,binding signal,ETV2,"1.26 fold enrichment (6-mer frequency, TF over GST control)"
same,binding signal,ELF3,"1.16 fold enrichment (6-mer frequency, TF over GST control)"
same,binding signal,CRX,"1.03 fold enrichment (6-mer frequency, TF over GST control)"
same,binding signal,ETV1,"1.07 fold enrichment (6-mer frequency, TF over GST control)"
same,binding signal,ERF,"1.12 fold enrichment (6-mer frequency, TF over GST control)"
same,binding signal,ETV3L,"1.09 fold enrichment (6-mer frequency, TF over GST control)"
same,binding signal,ETS2,"1.18 fold enrichment (6-mer frequency, TF over GST control)"
same,binding signal,SPDEF,"1.14 fold enrichment (6-mer frequency, TF over GST control)"
same,binding signal,ETV7,"1.13 fold enrichment (6-mer frequency, TF over GST control)"
same,binding signal,ELF5,"1.23 fold enrichment (6-mer frequency, TF over GST control)"
same,binding signal,ETV3,"1.13 fold enrichment (6-mer frequency, TF over GST control)"
same,binding signal,ETV6,"1.19 fold enrichment (6-mer frequency, TF over GST control)"
